In the library only some 3.1% were active in any assay of this set; here they are far more common.
Mac1 fbg enh: enhancers of human CD11b/CD18 binding to fibrinogen | P05107+P11215 | K562 CD11b/CD18 adhesion to fibrinogen, ATPlite luminescence | activation, % at 10 µM | 0.07% of 93,000 active;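 active = 10 µM primary screen giving 50% or more activity, confirmed by 40% or more on retest at that dose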
CD11b adhes inh: inhibitors of human CD11b/CD18 binding to fibrinogen; P05107+P11215; 0.54% of 93,000 active; AID 1497; K562 CD11b/CD18 adhesion to fibrinogen, ATPlite luminescence; Mn2+ added to activate the integrin; inhibition, % at 10 µM;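 active = primary inhibition of 50% or more at 10 µM, then 40% or more on retest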
ERa SRC1 pot: ER-alpha (human) coactivator binding potentiation; TR-FRET ERalpha-LBD/SRC-Cy5 coactivator binding, 2 h; 100 = basal binding, no effect; coactivator binding (% of control), % at 25.6 µM; 1.3% of 86,000 active; in the data active = activity above about 200%;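 note: binding measured in presence of low estradiol as agonist stimulus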
ERb coact inh: ER-beta (human) coactivator binding inhibition; inhibition, % at 25.6 µM; TR-FRET ER-beta LBD / SRC1-Cy5 peptide binding; receptor agonist-loaded with 1 µM estradiol; Q92731; 1.3% of 86,000 active;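 active = compounds whose percent inhibition of the receptor-coactivator binding signal exceeds about 50% in the single-dose screen, limit read from the data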
Target sequence (Q92731 whole entry, looked up, the tested form may be a part): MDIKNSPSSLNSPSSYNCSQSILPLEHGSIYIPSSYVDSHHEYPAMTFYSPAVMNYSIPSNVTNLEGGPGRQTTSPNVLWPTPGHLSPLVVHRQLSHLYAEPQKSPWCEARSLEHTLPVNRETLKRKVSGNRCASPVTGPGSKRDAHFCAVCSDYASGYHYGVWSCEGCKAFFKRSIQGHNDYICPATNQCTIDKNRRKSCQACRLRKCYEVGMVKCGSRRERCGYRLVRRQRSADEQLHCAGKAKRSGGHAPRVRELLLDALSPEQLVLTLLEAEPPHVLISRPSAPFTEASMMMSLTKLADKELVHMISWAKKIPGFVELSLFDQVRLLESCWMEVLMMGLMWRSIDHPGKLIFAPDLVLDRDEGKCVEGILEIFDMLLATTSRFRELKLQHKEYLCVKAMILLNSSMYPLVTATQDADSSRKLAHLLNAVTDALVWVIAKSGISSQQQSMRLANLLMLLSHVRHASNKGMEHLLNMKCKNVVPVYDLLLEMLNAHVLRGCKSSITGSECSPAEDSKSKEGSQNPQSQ
ERa SRC1 inh: ER-alpha (human) coactivator binding inhibition. 1.7% of 86,000 active. P03372. TR-FRET ER-alpha LBD / SRC-1 peptide, estradiol-bound. AID 629. inhibition, % at 25.6 µM; in the data active = inhibition above about 50%
A number is an active result; - = inactive; . = no result shown; [ ] = another dose, or the depositor's remark.

SMILES | Mac1 fbg enh | CD11b adhes inh | ERa SRC1 pot | ERb coact inh | ERa SRC1 inh
CCN1C(=O)/C(=C2/C=Cc3ccccc3N2C)OC1=S | - | - | - | 63[fluorescence artefact?] | 66[fluorescence artefact?]
O=C(NNC(=S)NC(=O)c1sc2ccccc2c1Cl)c1ccc(Cl)cc1 | - | - | . | . | .
COCCOC(=O)c1[nH]c2c(c1C)C(=O)CC(c1ccccc1)C2 (centres undefined) | . | . | - | - | -
CCCCOCCCNc1ncnc2c1[nH]c1ccccc12 | - | 100 | - | - | -
c1ccc(-c2nc(C3CCCCC3)no2)cc1 | - | - | - | 68 | -
C=CCNc1ncnc2c1[nH]c1ccccc12 | - | - | - | - | -
O=C(O)CCCCCNc1ccc2nsnc2c1[N+](=O)[O-] | - | - | . | . | .
O=S(=O)(c1cccc(-c2nc3ccccc3s2)c1)N1CCOCC1 | - | - | - | 68 | -
O=C(c1cnccn1)N1CCc2ccccc21 | - | - | - | 97[fluorescence artefact?] | 79[fluorescence artefact?]
CCCN1CCN(CCCNC(=O)c2cc3c(=O)n(C)c4ccccc4c3n2C)CC1 | - | - | - | - | -
CCCCn1c(NC(C)=O)c(C#N)c2nc3ccccc3nc21 | - | - | - | - | -
COc1ccc(S(=O)(=O)Nc2cc(Sc3ncn[nH]3)c(O)c3ccccc23)cc1 | - | 90 | . | . | .
Cc1ccc(C)c(Oc2coc3cc(OCC(=O)Nc4ccccc4C(C)C)ccc3c2=O)c1 | - | - | . | . | .
CC1CCC2(CC1)NC(=O)N(CC(=O)c1ccc[nH]1)C2=O (centres undefined) | - | - | - | - | 75
Cc1cc(C)n2nc(C(=O)Nc3ccc4c(c3)OCO4)nc2n1 | - | - | - | - | 59[fluorescence artefact?]
COCCNC(=O)CN(C(=O)Cn1nnc2ccccc21)c1ccccc1 | - | - | - | - | -
CCOc1c(Cl)cc(CNCC(C)C)cc1Cl | . | . | - | - | -
O=C(COC(=O)c1cc(-c2cccs2)nc2ccccc12)NCc1ccco1 | - | - | - | - | 65[fluorescence artefact?]
COc1ccc(C(=O)OCC(=O)Nc2ccc(F)c(F)c2F)cc1OC | . | . | - | - | -
CCSc1nnc(NC(=O)C2Cc3ccccc3CN2C(=O)c2ccco2)s1 (centres undefined) | - | - | - | - | 53
C/C(=C\C(=O)c1ccc(Br)cc1)NCc1ccc(C)cc1 | - | 81.0 | - | - | -
CC1(C)Cc2c(C#N)c(SCC(=O)c3ccccc3)nc(N3CCOCC3)c2CO1 | - | - | 246[fluorescence artefact?] | - | -
CNc1ccc(Br)cc(C(=O)/C=C/c2cccc(OC)c2)c1=O | . | . | - | - | 66.5[fluorescence artefact?]
Cc1ccc(S(=O)(=O)N2CCC(C(=O)Nc3nnc(-c4ccco4)s3)CC2)cc1 | - | - | 200[fluorescence artefact?] | - | -
O=C(Nc1cnc2ccccc2c1)c1ccco1 | - | - | - | - | 57
SMILES | Mac1 fbg enh | CD11b adhes inh | ERa SRC1 pot | ERb coact inh | ERa SRC1 inh
COc1cccc(N2CC(C(=O)Nc3nnc(SCc4cccnc4)s3)CC2=O)c1 (centres undefined) | - | - | . | . | .
CCn1c(CNC(=O)Cc2ccc(OC)cc2)nnc1SCC(=O)NC1CCCCC1 | - | - | - | - | -
CCCNC(=S)N1CCC(C(=O)c2ccc(OC)cc2)CC1 | - | - | . | . | .
O=[N+]([O-])c1cccc(S(=O)(=O)Nc2nc3ccccc3nc2Nc2cccc(S(=O)(=O)N3CCCCC3)c2)c1 | - | 98 | . | . | .
CSc1nc(Oc2ccc3ccccc3c2)c2ccccc2n1 | - | - | . | . | .
COc1cccc(OCC(=O)Nc2c(C(=O)Nc3ccc(OC)cc3OC)oc3ccccc23)c1 | . | . | 220[fluorescence artefact?] | 50[fluorescence artefact?] | 73[fluorescence artefact?]
C/C(O)=C(\C#N)c1nc2ccccc2[nH]1 | - | - | . | . | .
Cn1c2ccccc2c2cc(C(=O)OCC(=O)N3CC(=O)Nc4ccccc43)sc21 | - | - | 670[fluorescence artefact?] | - | -
N#Cc1c(OCC(=O)c2ccccc2)nc2c(c1-c1ccco1)CCc1ccccc1-2 | . | . | 230 | - | -
O=C(COC(=O)c1ccc(Sc2ccccc2)c([N+](=O)[O-])c1)NC1CCCc2ccccc21 (centres undefined) | - | - | - | - | -
CC[N+](C)(CC)CC(O)COCC1COc2ccccc2O1 (centres undefined) | - | - | . | . | .
CN(C)c1ccc(-c2nn3c(C4CCCCC4)nnc3s2)cc1 | - | - | - | - | -
Cc1ccccc1NC(NC(=O)OCCn1c([N+](=O)[O-])cnc1C)C(Cl)(Cl)Cl (centres undefined) | - | - | . | . | .
CCC(C)C(NC(=O)c1ccccc1NC(=O)c1ccco1)C(=O)NC1CCCCC1 (centres undefined) | - | - | - | - | 56.3[fluorescence artefact?]
COc1ccc(-c2c(C#N)c(N)nc3c2CCCCCC3)cc1OC | - | - | - | - | -
O=C1C(c2ccnc3ccccc23)=C(O)c2ccccc21 | . | . | 309 | - | -
O=C(NCC1CCCO1)c1cc(-c2ccco2)nc2ccccc12 (centres undefined) | - | - | - | 75[fluorescence artefact?] | 69[fluorescence artefact?]
CCc1ccc(CNC(=O)c2cc3c(C)nc4ccccc4c3o2)cc1 | - | 94 | - | 60[fluorescence artefact?] | -
CN1CCc2c(sc3c2c(=O)n(-c2ccccc2)c2nnc(SCc4ccc(Cl)cc4)n32)C1 | . | . | 314 | - | -
O=C(Nc1nnc(C2CCCO2)s1)c1ccc(Br)cc1 (centres undefined) | - | - | - | 54 | -
Cc1nnc(SCC(=O)Nc2ccccc2C(=O)NC2CC2)s1 | - | - | . | . | .
O=C(Nc1cccc(-c2cn3cccnc3n2)c1)c1ccco1 | - | - | - | - | -
Cn1c(=O)[nH]c(=O)c2c1nc(CN1CCN(c3ccc(F)cc3)CC1)n2CCCc1ccccc1 | . | . | - | - | -
Cc1ccc(Cn2c(=S)[nH]c3ccc(N4CCOCC4)cc3c2=O)o1 | - | - | - | 52[fluorescence artefact?] | -
COc1cccc2sc(N3CCN(c4nc5ccccc5s4)CC3)nc12 | - | - | 236 | - | -
SMILES | Mac1 fbg enh | CD11b adhes inh | ERa SRC1 pot | ERb coact inh | ERa SRC1 inh
O=C(NCc1ccccc1)N1CCC(n2cnc3cc(F)ccc32)CC1 | - | - | - | - | -
CCOC(=O)c1c(C)[nH]c(C)c1C(=O)CSc1ncccn1 | - | - | . | . | .
COCN(C#N)c1nc(OC)nc(OC)n1 | - | - | - | 55[fluorescence artefact?] | -
O=C(COc1ccccc1)NCC(=O)Nc1cccc2ccccc12 | - | - | . | . | .
Cc1ccnc(SCCn2c(N3CCOCC3)nc3c2c(=O)n(C)c(=O)n3C)n1 | . | . | - | - | -
Cn1c(=O)c2c(nc(NCCc3ccccc3)n2CC(=O)NCCc2ccccc2)n(C)c1=O | - | - | 229[fluorescence artefact?] | - | -
O=C(Nc1cccc(-c2cn3cccnc3n2)c1)c1ccc2c(c1)OCO2 | - | - | - | - | 60
CC(C)COC(=O)c1nnsc1NC(=O)Nc1ccccc1 | - | - | - | 61 | 64[fluorescence artefact?]
CC1CC(C)(C)NC(C)c2ccccc21 (centres undefined) | - | - | - | - | -

High-throughput results deposited in PubChem BioAssay by several laboratories.
